The source of these data is a collection of fitness landscapes (doi:10.1038/s41467-024-54723-y).

Whole data set: some 18,000 sequences, median “TetR repression strength (sort-seq, GFP reporter)” near 0.23, cut for the highest 2% near 0.68. This is one part of a sample in which the highest values are shown more often than they occur.

TetR (class B, Tn10), sequence (P04483 whole entry): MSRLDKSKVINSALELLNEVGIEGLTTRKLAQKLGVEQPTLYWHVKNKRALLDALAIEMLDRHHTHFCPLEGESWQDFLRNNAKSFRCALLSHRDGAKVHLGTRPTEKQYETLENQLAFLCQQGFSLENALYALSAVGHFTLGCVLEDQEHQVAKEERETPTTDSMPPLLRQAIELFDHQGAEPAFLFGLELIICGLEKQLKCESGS

The assay deals with TetR (class B, Tn10) (UniProt P04483). Briefly: TetR repression strength (sort-seq, GFP reporter) (relative to tetO2 = 1); higher = stronger repression. The conditions noted are these: E. coli. A digest of the protocol:
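Repression strength is the top bin index plus one minus the read-weighted mean bin, relative to the unaltered operator's value. A low-copy library in E. coli SIG10-MAX randomized eight operator positions between a constitutive promoter and sfGFP, with TetR expressed constitutively; cells grew 5 h at 37 °C in LB with 50 µg/mL chloramphenicol and 10^6 were FACS-sorted into 13 bins that were each Illumina-sequenced. Three independent transformations were averaged, keeping only members with ≥30 reads in all replicates and CV ≤0.5.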
The sequence TCCCGTTTAGTGTTAGAGA showed a TetR repression strength of 0.222.

Turning to TCCCGAGTAGTGGCTGAGA, the TetR repression strength worked out at 0.311.

TCCCTGTGAGTTGGGGAGA had a TetR repression strength of 0.189.

Sequence TCCCAGACAGTGCGAGAGA displayed a TetR repression strength of 0.219.

In turn, TCCCTAGAAGTTGCGGAGA returned a TetR repression strength of 1.2.

TCCCTAGTAGTTAGGGAGA: the TetR repression strength stood at 0.192.

In the case of TCCCGCGAAGTCAGAGAGA, the TetR repression strength is 0.382.

Regarding TCCCTATGAGTTCCAGAGA, the TetR repression strength is 1.01.

TCCCTAGTAGTAAGCGAGA showed a TetR repression strength of 0.136.

TCCCGCGTAGTGGTGGAGA gave a TetR repression strength of 0.256.

Turning to TCCCGTCTAGTCTTTGAGA, the TetR repression strength came to 0.366.

Take TCCCATTAAGTGATCGAGA: the TetR repression strength was determined as 0.344.

Take TCCCGAGCAGTGTGTGAGA: the TetR repression strength turned out to be 0.222.

Sequence TCCCCGGCAGTATGTGAGA showed a TetR repression strength of 0.189.

Turning to TCCCTATCAGTGCTTGAGA, the TetR repression strength came to 0.701.

In turn, TCCCAAGTAGTTGGTGAGA yielded a TetR repression strength of 0.774.

TCCCGGATAGTATCAGAGA had a TetR repression strength of 0.893.

In the case of TCCCTATCAGTGCCGGAGA, the TetR repression strength amounted to 1.06.

Consider TCCCAGGCAGTTGAAGAGA, for which the TetR repression strength is 0.182.

In turn, TCCCGTGTAGTAAGGGAGA gave a TetR repression strength of 0.307.

For TCCCGAAGAGTTGTTGAGA, the TetR repression strength came to 0.233.

For the sequence TCCCAGACAGTCATTGAGA, the TetR repression strength worked out at 0.375.

On to TCCCGTCAAGTGGCCGAGA, for which the TetR repression strength came out at 0.152.

Turning to TCCCGTCGAGTGCCGGAGA, the TetR repression strength came to 0.363.

As for TCCCATTTAGTGATCGAGA, the TetR repression strength was 0.

Consider TCCCTTTGAGTGGACGAGA, for which the TetR repression strength turned out to be 0.246.

As to TCCCACTCAGTGAGGGAGA, the TetR repression strength turned out to be 0.255.

TCCCGTACAGTTCATGAGA displayed a TetR repression strength of 1.18.

As for TCCCTTGAAGTCAGTGAGA, the TetR repression strength was found to be 0.236.

As for TCCCTGGTAGTTGCTGAGA, the TetR repression strength turned out to be 0.189.

On to TCCCCGGGAGTGTGGGAGA, for which the TetR repression strength came out at 0.207.

TCCCTAGAAGTGACGGAGA displayed a TetR repression strength of 0.153.

TCCCTCCCAGTCTAGGAGA displayed a TetR repression strength of 0.263.

Regarding TCCCTAGTAGTGGCTGAGA, the TetR repression strength was 0.905.

In the case of TCCCAATAAGTACGCGAGA, the TetR repression strength turned out to be 0.348.

TCCCGGAGAGTGCTGGAGA had a TetR repression strength of 1.07.

TCCCGTACAGTGGGGGAGA: the TetR repression strength stood at 0.145.

The sequence TCCCTGGAAGTAATCGAGA displayed a TetR repression strength of 0.241.

TCCCATAGAGTATGGGAGA returned a TetR repression strength of 0.0311.

In turn, TCCCGCGGAGTGACGGAGA came in with a TetR repression strength of 0.38.

Regarding TCCCTTTGAGTAAATGAGA, the TetR repression strength amounted to 0.33.

Regarding TCCCAGTCAGTGAAAGAGA, the TetR repression strength is 0.62.

Turning to TCCCGGGAAGTTACAGAGA, the TetR repression strength worked out at 0.0346.

In turn, TCCCAATGAGTGGGCGAGA came in with a TetR repression strength of 0.238.

Turning to TCCCTATCAGTTGAAGAGA, the TetR repression strength was 0.55.

Take TCCCTATAAGTGAGGGAGA: the TetR repression strength stood at 0.237.

For the sequence TCCCGTCTAGTTAAGGAGA, the TetR repression strength is 0.811.

The sequence TCCCCAGGAGTGTCTGAGA returned a TetR repression strength of 0.273.

With TCCCGTAAAGTGTGAGAGA, the TetR repression strength worked out at 0.0929.

The sequence TCCCCATTAGTGTACGAGA showed a TetR repression strength of 0.425.

TCCCTTTGAGTCTTTGAGA gave a TetR repression strength of 0.181.

Consider TCCCGAAGAGTGCTCGAGA, for which the TetR repression strength came to 0.813.

Consider TCCCCACAAGTTCGGGAGA, for which the TetR repression strength is 0.0657.

Consider TCCCCCCGAGTCGACGAGA, for which the TetR repression strength was 0.239.

Consider TCCCCACAAGTGTCAGAGA, for which the TetR repression strength worked out at 0.352.

For TCCCTATGAGTTTGAGAGA, the TetR repression strength stood at 0.33.

Turning to TCCCTTTAAGTTCTCGAGA, the TetR repression strength was determined as 0.271.

With TCCCTGGTAGTGACCGAGA, the TetR repression strength was 0.116.

TCCCGGGGAGTGGCTGAGA returned a TetR repression strength of 0.301.
